# Compounds without any hit were thinned out: in the full panel of roughly 83,000, 20% have a hit.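 For each line, cells grew in 96-well plates with the test compound present at a single concentration for 48 hours.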 A number with no mark means an inactive call. The source made the active and inactive calls. Rule for the calls: active = growth percent below 10; inactive = the rest.
# Columns and labels:
# Test in all cases: NCI-60 one-dose screen, 48 h (100 = growth as untreated, 0 = no growth, -100 = all killed)
# Settings in all cases: 10 µM unless noted
# NCI-H23 lung = tested on: NCI-H23 lung
# NCI-H226 lung = tested on: NCI-H226 lung
# NCI-H322M lung = tested on: NCI-H322M lung
# HOP-62 NSCLC = tested on: HOP-62 NSCLC
# NCI-H460 lung = tested on: NCI-H460 lung
# HOP-92 NSCLC = tested on: HOP-92 NSCLC
# NCI-H522 lung = tested on: NCI-H522 lung
# A549/ATCC NSCLC = tested on: A549/ATCC NSCLC
# 786-0 renal = tested on: 786-0 renal
# COLO 205 colon = tested on: COLO 205 colon
Structure (SMILES),growth (NCI-H23 lung),growth (NCI-H226 lung),growth (NCI-H322M lung) [%],growth (HOP-62 NSCLC),growth (NCI-H460 lung),growth (HOP-92 NSCLC) [%],growth (NCI-H522 lung),growth (A549/ATCC NSCLC),growth (786-0 renal),growth (COLO 205 colon)
COc1cccc(/C=C\C(=O)c2ccccc2)c1,86.7%,76.7%,85,87%,78%,87.6,81.2%,92.4%,74.4%,90.1%
CNC(=S)N/N=C/CSC/C=N/NC(=S)NC,85.2%,104%,106,90.5%,70.5%,101,18.7%,62.8%,96.1%,39.1%
ClC1=C2NC=NC2n2c(nnc2-c2ccc(Cl)cc2)N1 (stereo not given),107%,96.2%,110,98.7%,106%,109,73.2%,81.4%,97.2%,89.8%
Nc1c(C(=O)Nc2cccc3c2OCCO3)sc2nc3c(cc12)C(=O)CCC3,46.4%,27.9%,45.3,46%,8.5% (active),107,2.24% (active),37.7%,44.5%,-3.5% (active)
CC/C=C\C[C@H](F)C/C=C1/C(=O)C=C[C@@H]1C/C=C\CCCC(=O)OC,-12.6% (active),25.4%,45.5,-25.8% (active),1.34% (active),68.9,-26.8% (active),24.3%,5.15% (active),-28.1% (active)
CC1=C(NCCN2CCCC2)C(=O)c2c(OCc3cccc(Cl)c3)cccc2C1=O,81.4%,94.1%,75.8,78.4%,83.1%,60.6,82.9%,77.2%,63.3%,69.7%
NC1=CSC2=N/C(=C\c3ccc(Cl)cc3)C(=O)N12,72.6%,80.3%,95.7,83.5%,62.1%,69.5,33.8%,74.2%,81.4%,90%
O=[N+]([O-])c1cccc(-c2nc3sccn3c2-c2ccnc(NCCCNS(=O)(=O)c3cccc(F)c3)n2)c1,-9.68% (active),-5.67% (active),45.2,13.1%,16.3%,46.3,-8.69% (active),7.27% (active),43.4%,-2.26% (active)
O=C1C2CC=CCC2C(=O)N1CNc1ccc(Cl)cc1 (stereo not given),94.2%,90.5%,92.2,86.4%,107%,62.9,74.7%,93.6%,89.4%,115%
O=C1c2cc3c(cc2-c2c1c1cc(Cl)c(Cl)cc1c(=O)n2CCCn1ccnc1)OCO3,-19.4% (active),-3.81% (active),22.9,-19.5% (active),6.51% (active),29.5,1.51% (active),3.18% (active),-3.17% (active),6.24% (active)
COc1ccc(-c2cnoc2-c2cc(OC)c3c(c2)OCCO3)cc1,16.7%,61.8%,45,-8.55% (active),3.25% (active),31,-39.1% (active),18.6%,8.21% (active),-58.4% (active)
Nc1c(C(=O)Nc2ccccc2)sc2nc3c(cc12)CN(CCc1ccccc1)CC3,84.2%,89.8%,94.2,99.2%,100%,75.5,86.1%,107%,101%,116%
O=[N+]([O-])c1cccc(-c2nc3sccn3c2-c2ccnc(NCCNS(=O)(=O)c3ccc(C(F)(F)F)cc3)n2)c1,43.3%,40.3%,61.8,73%,33.4%,44.7,34.3%,31.9%,60.3%,37.2%

# — PubChem BioAssay (NCI)
